This is a sample that favours compounds with a hit; in the whole collection about 3.8% have one here.
p-CIP stab down: p/CIP protein destabilization. decrease of EGFP signal, % at 10 µM. 290,000 compounds, 0.01% hits. AID 1984. F442A p/CIP-EGFP cells, EGFP fluorescence, 16 h;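 active = EGFP signal decrease of at least 30% at 10 µM or well 3 SD below plate mean, unless failing retest; inactive = the rest, including hits failing retest or dose response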
Target sequence (Q05BA5 1-1403): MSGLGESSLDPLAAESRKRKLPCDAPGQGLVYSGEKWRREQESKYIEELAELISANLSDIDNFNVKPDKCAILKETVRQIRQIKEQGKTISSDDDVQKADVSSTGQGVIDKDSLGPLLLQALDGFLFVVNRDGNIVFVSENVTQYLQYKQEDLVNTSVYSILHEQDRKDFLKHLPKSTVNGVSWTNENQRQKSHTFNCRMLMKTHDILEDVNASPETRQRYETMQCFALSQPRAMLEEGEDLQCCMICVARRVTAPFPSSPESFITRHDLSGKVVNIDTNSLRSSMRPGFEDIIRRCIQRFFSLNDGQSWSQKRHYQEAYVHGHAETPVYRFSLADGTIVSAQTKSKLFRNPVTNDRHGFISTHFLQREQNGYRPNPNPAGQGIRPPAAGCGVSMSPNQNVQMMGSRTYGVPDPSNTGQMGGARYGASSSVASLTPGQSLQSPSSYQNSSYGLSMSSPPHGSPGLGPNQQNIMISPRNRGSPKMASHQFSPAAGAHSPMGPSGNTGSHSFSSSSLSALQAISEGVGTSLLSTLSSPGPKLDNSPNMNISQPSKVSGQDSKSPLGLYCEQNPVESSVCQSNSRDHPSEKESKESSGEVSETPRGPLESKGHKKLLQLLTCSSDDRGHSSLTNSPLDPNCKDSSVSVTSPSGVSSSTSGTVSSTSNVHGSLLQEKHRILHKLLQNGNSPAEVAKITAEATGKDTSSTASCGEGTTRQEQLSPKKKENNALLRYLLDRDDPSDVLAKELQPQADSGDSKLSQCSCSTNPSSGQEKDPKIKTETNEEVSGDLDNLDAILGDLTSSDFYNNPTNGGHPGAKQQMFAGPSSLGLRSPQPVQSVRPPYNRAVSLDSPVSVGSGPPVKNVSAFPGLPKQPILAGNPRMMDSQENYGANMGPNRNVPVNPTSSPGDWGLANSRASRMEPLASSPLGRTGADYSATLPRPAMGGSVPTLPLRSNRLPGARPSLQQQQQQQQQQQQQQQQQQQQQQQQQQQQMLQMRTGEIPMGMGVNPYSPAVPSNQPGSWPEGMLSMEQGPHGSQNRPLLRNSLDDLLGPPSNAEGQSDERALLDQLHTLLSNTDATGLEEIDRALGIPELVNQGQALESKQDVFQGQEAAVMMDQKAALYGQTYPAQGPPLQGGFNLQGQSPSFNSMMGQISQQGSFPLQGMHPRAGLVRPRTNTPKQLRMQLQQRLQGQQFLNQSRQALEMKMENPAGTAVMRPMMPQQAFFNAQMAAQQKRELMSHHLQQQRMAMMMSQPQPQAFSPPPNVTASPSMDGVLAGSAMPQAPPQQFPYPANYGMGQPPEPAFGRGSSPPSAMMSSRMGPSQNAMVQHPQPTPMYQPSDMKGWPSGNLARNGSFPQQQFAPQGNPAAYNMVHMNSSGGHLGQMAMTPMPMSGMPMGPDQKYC
HSF1 inhib: HSF1 inhibition | NIH3T3-HGL HSE-luciferase, MG132-induced, luminescence 8 h; active compounds read low | 300,000 compounds, 0.77% hits | AID 2098 | activity change, negative = inhibition, % at 7.5 µM (by protocol);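 active = more than half of replicate wells show activity change below -50%, luminescence cut by over half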;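 note: luciferase reports HSF-1 transcriptional activity via heat shock element; 0% = median of DMSO wells and -100% = zero luminescence signal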
NALP1 yeast inh: inhibitors of NALP1 inflammasome in yeast | inhibition, % at 10 µM | S. cerevisiae NALP1/ASC/caspase-1 growth, X-gal OD620, 72 h | AID 2071 | 280,000 compounds, 0.61% hits; in the data active = inhibition mostly above about 24%, no sharp cut-off; inactive = mostly below about 32%
Hsp70 act: transcriptional activators of Hsp70; HeLa Hsp70 promoter luciferase reporter, luminescence; scaled: vehicle 0, proteasome-inhibitor control 100%; activation, % at 10 µM; 200,000 compounds, 0.04% hits; AID 1203;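 active = activation above the mean across all tested compounds plus 3 SD, cutoff set per campaign, cut at about 5.5% in these data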;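 note: 100% = MG132 at 30 µM as the positive control and 0% = DMSO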
HSF-1 act: increases HSF-1 driven luciferase reporter signal. NIH3T3-HGL HSF-1 luciferase reporter, MG132, 8 h; 100% = twice DMSO control signal. activation, % at 9 µM. 300,000 compounds, 1.7% hits;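 active = mean replicate activation of at least 50% with a set share of replicates each reaching 50%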;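 note: 0% = median of the neutral control wells and 100% = twice that signal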
HSP90 inh: inhibitors of HSP90 luciferase refolding in rabbit reticulocyte lysate. luciferase refolding luminescence, 3 h. 290,000 compounds, 0.91% hits. inhibition, % at 5.6 µM. AID 1789;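 active = inhibition above the screen-wide mean plus 3 SD, computed separately per campaign, cut at about 16% in these data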;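 note: 0% = DMSO wells and 100% = 60 µM geldanamycin wells; inhibitors lower the luminescence because luciferase stays unfolded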
* marks the source's active call; other numbers are inactive results; x = no result shown.

SMILES	p-CIP stab down	HSF1 inhib	NALP1 yeast inh	Hsp70 act	HSF-1 act	HSP90 inh
COc1ccccc1-c1cc(C(F)(F)F)nc(S(=O)(=O)CCCC(=O)NC(C)C)n1	-6	105	22	0	172*	2
COc1ccc(NC(=O)C2CCCO2)cc1 (configuration not stated)	2	5	3	0	23	4
COc1ccccc1NS(=O)(=O)c1ccc2ccccc2c1	-8	1	23	x	1	3
CC(=O)c1ccc(OCc2cc(C(=O)N(C)C(C)c3ccon3)no2)cc1 (configuration not stated)	-12	-2	15	x	-12	-4
Cc1c(C)n(CCc2ccccc2)c2ncnc(NCCCO)c12	-9	12	-4	x	32	-3
COc1ccc(S(=O)(=O)CCC(=O)Nc2cc(C)ccc2OC)cc1	0	-66*	15	0	-73	-4
CCOc1cc(C2NN=C(c3ccccc3)S2)ccc1OCc1ccc(F)cc1 (configuration not stated)	3	30	12	0	56*	-1
COc1ccc(S(=O)(=O)Nc2noc3ccccc23)cc1OC	-2	0	14	x	17	-1
Cc1cc(C)nc(N(C#N)CN2C(=O)c3ccccc3C2=O)n1	4	2	24	0	12	0
COc1ccc2nc(N=Nc3ccc(N(C)C)cc3)sc2c1	8	x	1	0	x	26*
O=C(Nc1ccccc1NC(=O)c1ccccc1F)c1ccccc1F	-1	22	0	x	58*	1
Cc1ccc(S(=O)(=O)Cn2nnnc2CN(Cc2ccco2)CC2CCCO2)cc1 (configuration not stated)	-1	20	x	0	59*	-3
O=C(Nc1cccc(O)c1)c1cc(-c2ccco2)on1	-6	13	49	0	-3	17*
O=c1c2ccccc2nc(SCc2nnc(-c3ccccc3Br)o2)n1Cc1ccco1	6	64	17	0	97*	4
CCN(CC)c1ncnc2ccc(Br)cc12	-6	-53*	1	0	-58	0
O=C1c2ccccc2C(=O)N1CCCCSc1nnnn1-c1ccccc1	2	19	-19	0	53*	-1
Cc1cc(OC(C)C(=O)NC(Cc2c[nH]c3ccc(O)cc23)C(=O)O)c2c(C)c(C)c(=O)oc2c1 (configuration not stated)	-1	-6	18	x	-4	-7
CC(C(=O)O/N=C(\N)c1ccccn1)c1ccc([N+](=O)[O-])cc1 (configuration not stated)	-14	-12	1	x	-20	3
COc1cc(C2SCC(=O)N2Cc2ccccc2)cc(OC)c1OC (configuration not stated)	-10	-5	26	x	-6	1
Cc1ccccc1C(=O)c1cccn1CC(=O)NC(C)c1ccc2c(c1)OCCO2 (configuration not stated)	15	4	1	0	26	0
C=CCOc1ccc(/C=N/NC(=O)CC(=O)NC2CCCCC2)cc1	-4	-8	-6	x	-23	2
O=C(CS(=O)c1ccc(C(F)(F)F)cc1[N+](=O)[O-])Oc1ccc(Cl)cc1 (configuration not stated)	1	65	-4	1	73*	7
Cn1c(CO)cnc1SCC(=O)c1ccc(Cl)cc1	2	48	23	0	80*	4
O=[N+]([O-])c1ccc(-c2cnc3ccccc3n2)cc1	-7	21	8	x	35	0
OC12CCCCC1C(c1ccc3c(c1)OCO3)N(Cc1cccc(F)c1)CC2 (configuration not stated)	-12	2	-12	0	30	-1
COc1ccc(NC(=O)c2nc(S(=O)(=O)Cc3cccc(C)c3)ncc2Cl)c(OC)c1	-24	171	6	x	204*	1
CCOC(=O)c1csc(NC(=O)c2ccccc2)n1	6	26	-2	0	50	-1
NC(=O)c1nsc(C(=O)N(c2cccc(F)c2)C(C(=O)NC2CCCC2)c2ccco2)c1N (configuration not stated)	-8	-81*	-35	x	-84	-2
Cc1ccc(C(=O)Nc2ncc(C)s2)o1	4	11	5	0	41	6

Source: PubChem BioAssay
